Source: PubChem BioAssay

Experiments:
[1] = tested on: Botulinum neurotoxin type F light chain protease (Clostridium botulinum); experiment: Botulinum neurotoxin type F light chain protease inhibition, multiplex microsphere flow cytometry, validation set (AID 588459); settings: multiplex microsphere protease substrate cleavage assay, at 10 µM, active compounds read high
[2] = biological target: Botulinum neurotoxin type A (Clostridium botulinum) (UniProt P0DPI0); experiment: BoNT/A light chain protease inhibitors, biochemical, multiplex microsphere flow cytometry, validation set (AID 588460); settings: at 10 µM, active compounds read high
[3] = biological target: Lethal factor (Bacillus anthracis) (UniProt P15917); experiment: Lethal factor protease inhibitors, Bacillus anthracis, multiplex microsphere cleavage assay, validation set (AID 588461); settings: flow cytometry, at 10 µM, active compounds read high

Measured: inhibition

Sequence of Lethal factor (Bacillus anthracis) (P15917 whole entry, looked up): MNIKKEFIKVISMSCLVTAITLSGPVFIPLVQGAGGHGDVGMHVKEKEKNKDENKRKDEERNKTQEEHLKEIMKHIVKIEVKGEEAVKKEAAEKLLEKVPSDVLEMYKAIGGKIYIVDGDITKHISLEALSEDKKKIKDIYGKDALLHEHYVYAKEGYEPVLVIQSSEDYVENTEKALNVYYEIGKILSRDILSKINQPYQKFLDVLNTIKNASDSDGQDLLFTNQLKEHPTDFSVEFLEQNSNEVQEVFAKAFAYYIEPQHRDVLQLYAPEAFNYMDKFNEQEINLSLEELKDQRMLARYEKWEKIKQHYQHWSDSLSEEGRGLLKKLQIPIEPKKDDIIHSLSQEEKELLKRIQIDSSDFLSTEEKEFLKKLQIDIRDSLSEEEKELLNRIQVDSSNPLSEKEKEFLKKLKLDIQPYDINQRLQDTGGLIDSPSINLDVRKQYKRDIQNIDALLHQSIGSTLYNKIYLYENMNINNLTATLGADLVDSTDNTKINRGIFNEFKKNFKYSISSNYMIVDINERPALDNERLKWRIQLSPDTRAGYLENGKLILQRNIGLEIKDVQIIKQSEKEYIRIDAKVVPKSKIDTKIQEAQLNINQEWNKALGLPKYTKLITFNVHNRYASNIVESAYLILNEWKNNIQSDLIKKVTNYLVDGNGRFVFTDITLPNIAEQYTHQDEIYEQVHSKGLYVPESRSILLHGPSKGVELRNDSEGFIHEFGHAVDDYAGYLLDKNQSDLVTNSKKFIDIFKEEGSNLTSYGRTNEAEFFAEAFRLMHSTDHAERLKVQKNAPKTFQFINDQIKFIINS
Sequence of Botulinum neurotoxin type A (Clostridium botulinum) (P0DPI0 whole entry, looked up): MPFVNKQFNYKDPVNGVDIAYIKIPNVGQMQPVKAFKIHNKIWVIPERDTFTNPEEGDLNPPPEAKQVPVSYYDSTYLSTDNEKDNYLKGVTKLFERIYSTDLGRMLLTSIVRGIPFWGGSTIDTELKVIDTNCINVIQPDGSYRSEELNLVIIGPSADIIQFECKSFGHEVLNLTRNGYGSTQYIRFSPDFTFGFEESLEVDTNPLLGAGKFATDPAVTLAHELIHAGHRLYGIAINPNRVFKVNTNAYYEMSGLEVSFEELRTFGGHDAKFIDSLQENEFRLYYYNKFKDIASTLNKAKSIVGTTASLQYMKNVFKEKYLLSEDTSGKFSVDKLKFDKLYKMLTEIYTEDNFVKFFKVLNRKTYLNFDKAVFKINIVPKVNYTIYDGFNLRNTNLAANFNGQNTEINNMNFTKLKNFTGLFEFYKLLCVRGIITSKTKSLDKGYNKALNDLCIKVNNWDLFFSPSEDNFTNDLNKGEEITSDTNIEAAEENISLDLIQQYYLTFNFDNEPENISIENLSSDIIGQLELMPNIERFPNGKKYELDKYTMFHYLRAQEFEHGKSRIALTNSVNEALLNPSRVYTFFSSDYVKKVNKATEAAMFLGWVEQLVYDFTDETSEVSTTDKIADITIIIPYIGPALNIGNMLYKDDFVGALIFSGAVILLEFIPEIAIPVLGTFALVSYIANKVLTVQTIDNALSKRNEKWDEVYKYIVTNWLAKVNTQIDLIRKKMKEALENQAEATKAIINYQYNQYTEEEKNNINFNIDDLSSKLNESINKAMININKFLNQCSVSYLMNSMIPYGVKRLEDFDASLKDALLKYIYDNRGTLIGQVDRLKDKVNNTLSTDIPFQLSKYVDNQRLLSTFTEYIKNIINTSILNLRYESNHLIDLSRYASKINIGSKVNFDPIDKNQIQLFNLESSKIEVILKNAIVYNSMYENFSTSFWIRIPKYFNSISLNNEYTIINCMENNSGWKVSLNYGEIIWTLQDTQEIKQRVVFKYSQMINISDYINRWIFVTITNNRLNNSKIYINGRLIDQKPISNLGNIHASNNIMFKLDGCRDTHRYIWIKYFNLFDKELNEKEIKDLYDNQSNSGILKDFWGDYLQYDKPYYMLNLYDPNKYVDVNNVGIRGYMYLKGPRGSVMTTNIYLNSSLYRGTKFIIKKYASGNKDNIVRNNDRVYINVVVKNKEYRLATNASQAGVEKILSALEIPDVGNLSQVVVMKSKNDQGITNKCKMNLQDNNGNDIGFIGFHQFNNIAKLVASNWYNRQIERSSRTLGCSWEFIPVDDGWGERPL

COC(=O)c1cc(OC)c(OC)cc1NC(=O)CN1C(=O)c2ccccc2C1=O
inactive: [1] -3.5% | [2] -1% | [3] -5.5%

CCOC(=O)NN1C(=O)c2ccccc2NC1c1ccc(OC)c(OC)c1 (stereo not given)
inactive: [1] 1.5% | [2] -0.6% | [3] -2%

O=C(CN1CC[n+]2c(-c3cccs3)csc21)c1ccc(Br)cc1
inactive: [1] 0.8% | [2] -0.2% | [3] -1.6%

CCOC(=O)C1C(=O)OC(C)(C)C1C(C)C(=O)c1ccc(C)cc1 (stereo not given)
inactive: [1] 4.4% | [2] 0.5% | [3] 4.6%

CC(C)(S)[C@@H](N)C(=O)O
inactive: [1] 2.9% | [2] -0.8% | [3] 1.1%

CC(C)(C)N1NC2(CCCCC2)NC1=S
inactive: [1] 4.9% | [2] -1.4% | [3] -1.4%

C#C[C@]1(O)CC[C@H]2[C@@H]3CCC4=C(CCC(=O)C4)[C@H]3CC[C@@]21C
inactive: [1] 0.3% | [2] 0.1% | [3] 0.8%

COc1ccc(C(=O)Oc2ccc3c(C)cc(=O)oc3c2C(C)=O)cc1
inactive: [1] 0.7% | [2] -0.3% | [3] 3%

CCOc1ccc(C(=O)C(C)=O)c(OCC)c1
inactive: [1] 4.3% | [2] 1% | [3] 7.8%

CCC[C@@H]1C[C@@H](C(=O)N[C@H]([C@@H](C)O)[C@H]2O[C@H](SC)[C@H](O)[C@@H](O)C2O)N(C)C1 (stereo not given in full)
inactive: [1] 3.2% | [2] -1.6% | [3] 0.6%
